High-throughput results deposited in PubChem BioAssay by Broad Institute.
Sampled rows, rich in hits. Any-hit rate of the full collection: about 3.4%.
MITF TRPM1 HTS: increases MITF-driven TRPM1 promoter luciferase signal | AID 588334 | activation, % at 12.5 µM | SK-MEL-5 TRPM1-promoter luciferase, 24 h; % of positive control, neutral wells = 0 | actives 0.75% (n = 300,000);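 active = mean activation of at least 80% with every replicate also reaching 80%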;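 also: 0% = neutral control wells and 100% = parthenolide positive control wells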
Env fusion inh: inhibitors of HIV Env-mediated cell fusion; HeLa-JRFL Env/CEM21 cell fusion, luciferase; inhibition, % at 12.3 µM; actives 1.1% (n = 360,000); AID 651610;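 active = mean replicate inhibition score of at least 50 and every replicate individually at or above 50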;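 also: 0% = plate neutral controls and 100% = maraviroc near 300 nM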
esBAF inh: blocks esBAF chromatin remodeling in mouse ES cells. Bmi1-luciferase knock-in reporter, 24 h; 100% = twice the neutral-well signal. reporter increase, % at 12.5 µM. actives 2% (n = 350,000); in the data active = activation above about 40%;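 also: 0% = median of the plate's neutral control wells and 100% = double that signal; a rise in the Bmi1 reporter signal indicates esBAF inhibition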
Wnt act: activates Wnt/beta-catenin signaling in a reporter cell assay; activator, plate reader; activation, % at 9.35 µM; actives 1.2% (n = 300,000); AID 743398; in the data active = activation above about 30%, passing the limit was not always enough;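 also: 0% = neutral control wells and 100% = positive control wells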
miR-122 sensor: miR-122 inhibition in Huh7 cells. Huh7 miR-122 Renilla luciferase sensor, 48 h; neutral wells = 0, positive control = 100. activation (reporter increase), % at 12.5 µM. actives 0.3% (n = 340,000). AID 602342;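 active = mean replicate activation score at least 90 and every replicate individually at or above 90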;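 also: higher luciferase means less miR-122 activity so hits act as miR-122 inhibitors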
Numbers without * were called inactive; i = inactive; · = no result given; ! = not confirmed by another sample; [ ] = dose if it differs, or a comment.

SMILES | MITF TRPM1 HTS | Env fusion inh | esBAF inh | Wnt act | miR-122 sensor
CN(C)c1ncnc2c1ncn2C1OC(CO)C(O)C1O (stereo unspecified) | -41 | · | -16 | · | -31
COc1ccc(-n2cnnc2SCC(=O)N2CCN(c3ccccc3)CC2)cc1 | 3 | · | -3 | -1 | 3
CC(CNC(=S)Nc1cc(F)cc(F)c1)CSc1ccc(Cl)cc1 (stereo unspecified) | -5 | 78* | 3 | 6 | 38
O=C(c1cccs1)N1CCN(c2nc3ccccc3s2)CC1 | 56 | -13 | 21 | 5 | ·
C[C@@H]1CCCCO[C@H](CN(C)S(=O)(=O)c2ccc(Cl)cc2)[C@H](C)CN([C@H](C)CO)C(=O)c2cc(NC(=O)Cc3ccccc3)ccc2O1 | · | 17[16.7 µM] | 1 | · | -6[16.7 µM]
O=C(NN=Cc1ccc2c(c1)OCO2)c1ccccc1 | 67 | -64 | 8 | 63* | 1
CCc1ccc(CNc2ccc3c(c2)ncn3C(C)(C)C)cc1 | 35 | 11 | 51* | 29 | 7
O=C(C1CCCCC1)N1CCN(c2ccnc3cc(Cl)ccc23)CC1 | -14 | 57* | -24 | 0 | ·
Cc1nnc(NC(=O)CCNC(=O)c2ccccc2Cl)s1 | -4 | 11 | · | -1 | ·
COC(=O)CCC(=O)c1oc2ccc(Br)cc2c1N | 90* | i | 11 | · | 6
CCc1nc2ccc(C)cc2c(C(=O)Oc2cccc3cccnc23)c1C | · | -28 | -1 | · | 1
CN(Cc1ccco1)C(=O)C1CCC(=O)N(CCc2cccc(F)c2)C1 (stereo unspecified) | 1 | · | 0 | -1 | 4
c1ccc(CSc2nnc(-c3cccnc3)o2)cc1 | 50 | · | 42* | 6 | 5
COc1ccc(-c2ccc3c(c2)[C@@H]2[C@@H](CCN2C(=O)NC2CCCC2)[C@H](CO)N3C)cc1 | · | 59*[16.7 µM] | · | · | ·
Nc1n[nH]c(-c2ccc(F)cc2)n1 | · | 15 | 0 | 1 | -13
O=C(NCc1ccncc1)[C@@H]1[C@@H](CO)[C@@H]2Cn3c(ccc(-c4cccnc4)c3=O)[C@@H]2N1C(=O)C1CC1 | · | · | -5 | · | 1[16.7 µM]
C[C@@H]1CN([C@H](C)CO)C(=O)c2cc(NC(=O)Nc3ccc(C(F)(F)F)cc3)ccc2O[C@@H](C)CCCCO[C@H]1CN(C)Cc1ccccc1 | · | 66*[16.7 µM] | -70 | · | -23[16.7 µM]
CN=C(c1ccco1)n1c(=S)nc(-c2ccco2)n(C)c1=S | -8 | -72 | 9 | 0 | 0
COc1ccc(OC)c(CCNC(=O)Cn2cccc2C(=O)c2ccccc2)c1 | -9 | -2 | 2 | -2 | ·
COc1cccc(-c2ncc3ccccc3c2COC(=O)N(C)C)c1 | 7 | 61* | 19 | 9 | -6
C[C@@H]1CN([C@H](C)CO)C(=O)c2cc(NC(=O)Cn3cnnn3)ccc2O[C@@H]1CN(C)Cc1ccc2c(c1)OCO2 | · | · | -8 | · | -7[16.7 µM]
Cc1ccc2nc(SCC(=O)c3ccc(O)cc3O)[nH]c2c1 | 54 | -41 | 62* | 41* | 9
Cc1ccc(-c2noc(CCC(=O)NCC3CCCO3)n2)cc1 (stereo unspecified) | -8 | -50 | -1 | · | 20
CNC[C@H]1Oc2ccc(NC(=O)Cn3cnnn3)cc2C(=O)N([C@H](C)CO)C[C@@H]1C | · | · | -2 | · | 0[16.7 µM]
O=C(CSc1nnc(-c2ccncc2)n1Cc1ccco1)OC1CCCCC1 | 4 | · | 6 | -3 | -2
SMILES | MITF TRPM1 HTS | Env fusion inh | esBAF inh | Wnt act | miR-122 sensor
O=P(OC1CCCCC1)(OC1CCCCC1)C(O)c1ccc(Cl)cc1Cl (stereo unspecified) | · | 61* | · | · | 55
CC(=O)N(C)c1ccc(N=Nc2c(C)[nH]n(C(N)=S)c2=O)cc1 | 32 | -52 | · | 51* | ·
COc1ccc(CNC(=O)N(C)C[C@H]2OCc3ccccc3-c3ccccc3C(=O)N([C@H](C)CO)C[C@@H]2C)cc1 | · | 72*[16.7 µM] | -1 | · | ·
CC(=O)c1cccc(NC(=O)Nc2ccc3c(c2)OCO3)c1 | 119* | -22 | 52* | 3 | 0
O=C(Nc1ccccc1)N1C[C@H]2[C@@H](c3ccccc31)[C@@H](CO)N2C(=O)c1ccccn1 | · | · | 12 | · | 132*[16.7 µM]
Nc1ccc(CSc2ccccc2)cc1 | 28 | -17 | 54* | -7 | -11
